# Source: the supplement of paper PMC6555819
# Key:
# Experiment in all cases: PBM binding z-score (relative to random genomic background probes); higher = stronger binding; sequences stand for … in GC…GCGATTGACAGCGTAGAATGAAGG
# [1] = tested on: FXR:RXRa (NR concentration 270 nM, RXRa partner concentration 90 nM)
# Procedure, shortened: (§1)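 Binding z-scores take random background probes as their reference. They come from custom Agilent 4×180K protein-binding microarrays incubated 1 h with ligand-free nuclear receptor dimers, with antibodies against each partner (one per run) detecting binding. Scanned fluorescence was regression-normalized.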
# [2] = tested on: LXRa:RXRa (NR concentration 270 nM, RXRa partner concentration 90 nM)
# Procedure, shortened: as §1
# [3] = tested on: LXRa homodimer (NR concentration 270 nM)
# Procedure, shortened: as §1
# [4] = tested on: LXRb:RXRa (NR concentration 270 nM, RXRa partner concentration 90 nM)
# Procedure, shortened: as §1
# [5] = tested on: LXRb homodimer (NR concentration 270 nM)
# Procedure, shortened: as §1
# [6] = tested on: PPARa:RXRa (NR concentration 270 nM, RXRa partner concentration 90 nM)
# Procedure, shortened: as §1
# [7] = tested on: PPARg:RXRa (NR concentration 180 nM, RXRa partner concentration 90 nM)
# Procedure, shortened: as §1
# [8] = tested on: PPARg:RXRa 270nM:90nM, anti-RXR (NR concentration 270 nM, RXRa partner concentration 90 nM)
# Procedure, shortened: as §1
# [9] = tested on: PPARg:RXRa 30nM:10nM, anti-RXR (NR concentration 30 nM, RXRa partner concentration 10 nM)
# Procedure, shortened: as §1
# [10] = tested on: PPARg:RXRa 90nM:30nM, anti-RXR (NR concentration 90 nM, RXRa partner concentration 30 nM)
# Procedure, shortened: as §1
# [11] = tested on: PPARg:RXRa DBDmut IVT, anti-RXR (DBD mutation: RXRa K156A/R161A, NR concentration 270 nM, RXRa partner concentration 90 nM)
# Procedure, shortened: as §1
# [12] = tested on: PPARg:RXRa IVT, anti-PPARg (NR concentration 270 nM, RXRa partner concentration 90 nM)
# Procedure, shortened: as §1
# [13] = tested on: PPARg DBDmut:RXRa IVT, anti-PPARg (DBD mutation: PPARg1 K132A/R137A, NR concentration 270 nM, RXRa partner concentration 90 nM)
# Procedure, shortened: as §1
# [14] = tested on: PPARg DBDmut IVT, anti-PPARg (DBD mutation: PPARg1 K132A/R137A, NR concentration 270 nM)
# Procedure, shortened: as §1
# [15] = tested on: PPARg homodimer (NR concentration 180 nM)
# Procedure, shortened: as §1
# [16] = tested on: PXR:RXRa (NR concentration 270 nM, RXRa partner concentration 90 nM)
# Procedure, shortened: as §1
# [17] = tested on: PXR homodimer (NR concentration 270 nM)
# Procedure, shortened: as §1
# [18] = tested on: RARa:RXR (NR concentration 270 nM, RXRa partner concentration 90 nM)
# Procedure, shortened: as §1
# [19] = tested on: RARa homodimer (NR concentration 270 nM)
# Procedure, shortened: as §1
# [20] = tested on: RARb:RXRa (NR concentration 270 nM, RXRa partner concentration 90 nM)
# Procedure, shortened: as §1
Sequence,PBM binding z-score [1],PBM binding z-score [2],PBM binding z-score [3],PBM binding z-score [4],PBM binding z-score [5],PBM binding z-score [6],PBM binding z-score [7],PBM binding z-score [8],PBM binding z-score [9],PBM binding z-score [10],PBM binding z-score [11],PBM binding z-score [12],PBM binding z-score [13],PBM binding z-score [14],PBM binding z-score [15],PBM binding z-score [16],PBM binding z-score [17],PBM binding z-score [18],PBM binding z-score [19],PBM binding z-score [20]
CCAGACTGGTGAGAAGGTAACTCAGCCTCGATTA,-0.309,-0.491,-0.22,-0.472,-0.739,-0.19,0.0437,-0.117,-0.431,-0.102,-0.548,-0.378,-1.06,-0.669,0.4,-0.321,-0.553,-0.228,-0.0331,-0.455
CCTACTGGGCCATCAGGTCATTGGTATCAACGTT,1.47,1.25,1.08,1.78,-0.424,2.91,2.98,3.68,1.17,2.79,4.05,5.2,-1.01,-0.269,1.09,1.67,0.395,2.04,-0.0401,2.25
CGTCCAAGGTCAATGCTAGGTCAGTAAAAGCATT,6.68,5.2,2.38,4.32,0.868,5.23,4.37,4.46,1.9,3.08,3.36,4.08,0.0708,-0.363,5.6,4.82,1.32,6.12,1.53,5.32
TCTAGTTGTTCACGGAGGTCACACACGACGGGTA,2.82,3.29,2.83,3.17,0.94,3.66,1.84,2.89,3.43,3.07,1.73,2.51,0.302,1.32,2.67,4.27,1.07,4.45,1.31,3.37
TCTAGTTGATCAAAGGTCACACACTCGAAATGCG,5.64,5.85,3.84,5.63,1.9,5.8,7.89,7.86,7.94,8.62,2.34,4.45,1.08,1.36,4.93,5.73,2.14,6.33,3.64,4.85
CCTATTAGTTGACCATAAGGGTAACCGAAGCTCG,0.709,0.386,0.682,0.604,0.958,0.678,0.317,0.671,0.348,0.358,0.609,0.727,0.109,1.15,1.86,0.536,1.04,0.834,2.48,1.06
TCTTGTAGATCGACAGGAGGTTAAGAAAGATCGA,-0.239,0.869,-0.338,0.656,-0.423,0.999,-0.276,1.14,2.24,1.55,0.885,0.145,0.496,0.679,-0.189,0.501,-0.189,0.459,-0.333,0.401
ACCGACAGGTGAGTGAAGGTAACTCAGCTGGACG,0.184,-0.107,-0.658,-0.575,-0.831,0.00904,0.444,0.0898,-0.38,-0.0157,0.224,0.64,0.0319,-0.41,-0.391,-0.571,-0.481,-0.0449,-0.642,0.605
CCAGACAGGTGACAAGGTAACTCAGCCTCGATTA,0.0849,0.145,-0.212,-0.039,-0.466,0.6,0.825,0.508,-0.365,0.0365,1.41,1.61,-0.344,-0.0688,0.918,-0.151,-0.207,0.278,0.367,0.783
CGTCAAAGTACAAGGTAACGTAACAGAAAGCAGC,0.052,-0.143,-0.279,0.0117,-0.288,0.136,0.969,0.307,0.31,0.0776,0.112,0.638,-0.0581,-0.118,0.323,-0.0227,-0.131,0.281,0.369,1.1
TCTCGGAGGACACGAAAGGTCACAGCTCGACATC,4.58,5.46,4.91,4.7,0.595,4.62,2.83,4.15,3.13,3.77,2.07,2.97,0.919,0.445,3.93,5.57,1.09,6,2.7,4.78
AGAATGAGGTTATTAACATCAGGGAATTGCGGTC,1.93,1.61,0.0364,1.24,0.0777,2.63,1.32,1.34,0.42,0.938,2.7,2.3,0.432,0.815,0.441,1.18,0.616,1.36,0.203,1.2
ACTAGTAGTTGAGACGAGGGCAACCGATAGGTTG,0.415,0.0058,-0.401,-0.109,-0.494,0.237,0.537,-0.227,-0.398,-0.329,-0.0209,0.386,-0.147,-0.849,-0.115,1.63,0.115,0.6,0.181,0.978
ATCACTAGGTAAGACTCAGTTCAGTGAAGAACGC,0.15,0.00987,0.227,-0.0165,0.239,0.147,0.394,0.383,0.287,0.0779,3.04,2.02,0.271,1.07,0.437,0.891,0.972,0.026,1.03,0.143
CAAACTAGGGCACGAAAGGTCAAAGTCGAATGAC,5.64,6.93,6.08,5.54,1.5,6.49,8.39,7.22,5.17,7.03,7.59,8.38,2.22,0.682,2.46,5.93,1.28,6.53,1.46,4.98
CGTCAATGTTCAAGGTAACGTAACAGAAAGCAGC,-0.00254,-0.129,-0.233,0.0792,0.0791,-0.0522,0.532,0.03,0.263,0.00705,-0.165,0.397,0.371,0.433,0.235,0.00739,-0.0049,-0.00308,0.0887,0.375
ACTAGTTGGTCAGCTGAAGTCACACACAATTCGG,-0.0902,-0.0916,0.115,0.118,0.19,-0.0344,0.754,0.0912,-0.0266,0.0351,0.924,0.828,0.539,0.649,0.462,-0.105,-0.357,0.136,0.213,0.828
ACAGACAGGTGAGTGAAGGTAACTCATCTGGACG,0.0966,-0.0411,-0.402,-0.512,-0.306,-0.155,0.684,0.0954,0.12,-0.143,0.0887,0.393,0.131,-0.119,-1.01,-0.3,-0.565,0.0538,-0.677,0.49
CCTACTGGGCCAACGTCATTGATCAGTCAAAGCA,-0.18,-0.496,-0.262,-0.492,-0.8,0.419,0.876,0.556,-0.362,0.3,3.87,4,-0.653,-0.52,0.534,-0.583,-0.509,0.0251,-0.369,-0.00134
CGAACTAGGTCATTGACAGGACAGTGAATAGTAA,4.56,2.89,0.461,2.07,0.0276,4.67,7.66,6.13,3.8,5.54,8.1,8.32,2.23,1.53,1.77,1.89,0.245,2.44,0.499,3.79
CCGACTGGGGCCTAAGGTTACCATAAGCCAGCCC,0.328,1.58,-0.169,0.716,-1.28,1.26,0.941,2.51,0.0484,1.11,-0.456,-0.247,-1.22,-1.84,0.088,0.127,-0.726,0.85,0.205,0.778
CGTCAAAGTTCCAGGTAACGTAACAGAAAGCAGC,-0.0989,-0.25,-0.161,0.0165,0.0494,0.154,0.501,0.0886,-0.125,0.0621,0.434,0.748,-0.578,0.351,0.169,0.0635,-0.218,0.268,0.632,0.351
CTACCTAGGTGAACAAGGTCGTTGATTACTATTC,0.921,0.98,0.31,1.61,-0.219,2.31,1.31,1.36,-0.0446,0.717,4.5,3.81,0.734,0.335,1.52,2.25,1.14,1.95,0.759,1.5
CCTCGGAGGACAACAGGAGGTCAGGGCTGCCAGA,1.17,1.84,1.45,1.14,-0.784,2.09,0.517,0.522,-0.226,0.18,-0.161,0.479,-0.962,-1.94,1.52,2.11,0.134,2.83,0.694,3.01
TCTAGGAGGCCAGAGGGTCACTCAAGAGGTACGG,1.5,0.891,-0.426,0.559,-1.15,2.65,1.87,3.02,2.76,2.99,1.84,1.03,-0.0331,-0.364,0.662,1.42,-0.35,2.08,-0.215,2.58
ATCGAAAGGTAGAAGGTGAGTATACCCACCCGAA,0.00191,0.0493,-0.115,-0.132,0.0948,1.26,1.3,1.72,0.876,1.03,-0.39,0.667,1.35,-0.025,0.231,0.0568,0.241,0.388,0.608,0.615
CGAACTAGGTGAAGGACAGTGAATCTCCGCACGC,-0.222,-0.234,-0.52,-0.714,-1.01,2.1,3.52,3.2,0.549,2.14,7.22,6.69,0.351,1.02,-0.373,-0.343,-0.341,-0.0643,-0.232,0.792
GTACCAAGGTGGATAGGTCGTTGATGAGTAGGCG,-0.366,-0.16,-0.154,-0.255,-0.708,0.372,0.422,0.293,-0.451,0.026,-0.637,-0.0801,-1.52,-1.37,0.672,-0.207,0.137,-0.144,0.114,0.368
CCTATTAGTTGACAATAAGGGCAACCGAAGCTCG,0.365,0.482,0.182,0.544,0.647,0.418,0.511,0.218,0.0655,0.0255,0.466,0.343,0.307,0.312,0.811,0.771,0.868,1.07,1.45,1.21
